Measurements: PMC8222333, “AsCas12a ultra nuclease facilitates the rapid generation of therapeutic cell medicines”

B1: ATCA (dsDNA)
DNA 1: GCTATCTAGTGCTCAGTACGCACTGATCAAGGAAACTTCTGGCAGGACCAGGTCATGAGATCGGAAGAGCACACGTCTGAACTCCAGTCA
DNA 2: TGACTGGAGTTCAGACGTGTGCTCTTCCGATCTCATGACCTGGTCCTGCCAGAAGTTTCCTTGATCAGTGCGTACTGAGCACTAGATAGC
RNA: AAUUUCUACUCUUGUAGAUAGGAAACUUCUGGCAGGACC
B2: CTAG (dsDNA)
DNA 1: GCTATCTAGTGCTCAGTACGCACTGCTAGAGGAAACTTCTGGCAGGACCAGGTCATGAGATCGGAAGAGCACACGTCTGAACTCCAGTCA
DNA 2: TGACTGGAGTTCAGACGTGTGCTCTTCCGATCTCATGACCTGGTCCTGCCAGAAGTTTCCTCTAGCAGTGCGTACTGAGCACTAGATAGC
RNA: AAUUUCUACUCUUGUAGAUAGGAAACUUCUGGCAGGACC
B3: CGTT (dsDNA)
DNA 1: GCTATCTAGTGCTCAGTACGCACTGCGTTAGGAAACTTCTGGCAGGACCAGGTCATGAGATCGGAAGAGCACACGTCTGAACTCCAGTCA
DNA 2: TGACTGGAGTTCAGACGTGTGCTCTTCCGATCTCATGACCTGGTCCTGCCAGAAGTTTCCTAACGCAGTGCGTACTGAGCACTAGATAGC
RNA: AAUUUCUACUCUUGUAGAUAGGAAACUUCUGGCAGGACC
B4: CTGT (dsDNA)
DNA 1: GCTATCTAGTGCTCAGTACGCACTGCTGTAGGAAACTTCTGGCAGGACCAGGTCATGAGATCGGAAGAGCACACGTCTGAACTCCAGTCA
DNA 2: TGACTGGAGTTCAGACGTGTGCTCTTCCGATCTCATGACCTGGTCCTGCCAGAAGTTTCCTACAGCAGTGCGTACTGAGCACTAGATAGC
RNA: AAUUUCUACUCUUGUAGAUAGGAAACUUCUGGCAGGACC
B5: CATG (dsDNA)
DNA 1: GCTATCTAGTGCTCAGTACGCACTGCATGAGGAAACTTCTGGCAGGACCAGGTCATGAGATCGGAAGAGCACACGTCTGAACTCCAGTCA
DNA 2: TGACTGGAGTTCAGACGTGTGCTCTTCCGATCTCATGACCTGGTCCTGCCAGAAGTTTCCTCATGCAGTGCGTACTGAGCACTAGATAGC
RNA: AAUUUCUACUCUUGUAGAUAGGAAACUUCUGGCAGGACC
B6: CTAT (dsDNA)
DNA 1: GCTATCTAGTGCTCAGTACGCACTGCTATAGGAAACTTCTGGCAGGACCAGGTCATGAGATCGGAAGAGCACACGTCTGAACTCCAGTCA
DNA 2: TGACTGGAGTTCAGACGTGTGCTCTTCCGATCTCATGACCTGGTCCTGCCAGAAGTTTCCTATAGCAGTGCGTACTGAGCACTAGATAGC
RNA: AAUUUCUACUCUUGUAGAUAGGAAACUUCUGGCAGGACC
B7: CTCT (dsDNA)
DNA 1: GCTATCTAGTGCTCAGTACGCACTGCTCTAGGAAACTTCTGGCAGGACCAGGTCATGAGATCGGAAGAGCACACGTCTGAACTCCAGTCA
DNA 2: TGACTGGAGTTCAGACGTGTGCTCTTCCGATCTCATGACCTGGTCCTGCCAGAAGTTTCCTAGAGCAGTGCGTACTGAGCACTAGATAGC
RNA: AAUUUCUACUCUUGUAGAUAGGAAACUUCUGGCAGGACC
B8: CCCG (dsDNA)
DNA 1: GCTATCTAGTGCTCAGTACGCACTGCCCGAGGAAACTTCTGGCAGGACCAGGTCATGAGATCGGAAGAGCACACGTCTGAACTCCAGTCA
DNA 2: TGACTGGAGTTCAGACGTGTGCTCTTCCGATCTCATGACCTGGTCCTGCCAGAAGTTTCCTCGGGCAGTGCGTACTGAGCACTAGATAGC
RNA: AAUUUCUACUCUUGUAGAUAGGAAACUUCUGGCAGGACC
B9: CACT (dsDNA)
DNA 1: GCTATCTAGTGCTCAGTACGCACTGCACTAGGAAACTTCTGGCAGGACCAGGTCATGAGATCGGAAGAGCACACGTCTGAACTCCAGTCA
DNA 2: TGACTGGAGTTCAGACGTGTGCTCTTCCGATCTCATGACCTGGTCCTGCCAGAAGTTTCCTAGTGCAGTGCGTACTGAGCACTAGATAGC
RNA: AAUUUCUACUCUUGUAGAUAGGAAACUUCUGGCAGGACC
B10: GATC (dsDNA)
DNA 1: GCTATCTAGTGCTCAGTACGCACTGGATCAGGAAACTTCTGGCAGGACCAGGTCATGAGATCGGAAGAGCACACGTCTGAACTCCAGTCA
DNA 2: TGACTGGAGTTCAGACGTGTGCTCTTCCGATCTCATGACCTGGTCCTGCCAGAAGTTTCCTGATCCAGTGCGTACTGAGCACTAGATAGC
RNA: AAUUUCUACUCUUGUAGAUAGGAAACUUCUGGCAGGACC
B11: ATGC (dsDNA)
DNA 1: GCTATCTAGTGCTCAGTACGCACTGATGCAGGAAACTTCTGGCAGGACCAGGTCATGAGATCGGAAGAGCACACGTCTGAACTCCAGTCA
DNA 2: TGACTGGAGTTCAGACGTGTGCTCTTCCGATCTCATGACCTGGTCCTGCCAGAAGTTTCCTGCATCAGTGCGTACTGAGCACTAGATAGC
RNA: AAUUUCUACUCUUGUAGAUAGGAAACUUCUGGCAGGACC
B12: CCCA (dsDNA)
DNA 1: GCTATCTAGTGCTCAGTACGCACTGCCCAAGGAAACTTCTGGCAGGACCAGGTCATGAGATCGGAAGAGCACACGTCTGAACTCCAGTCA
DNA 2: TGACTGGAGTTCAGACGTGTGCTCTTCCGATCTCATGACCTGGTCCTGCCAGAAGTTTCCTTGGGCAGTGCGTACTGAGCACTAGATAGC
RNA: AAUUUCUACUCUUGUAGAUAGGAAACUUCUGGCAGGACC
B13: CATC (dsDNA)
DNA 1: GCTATCTAGTGCTCAGTACGCACTGCATCAGGAAACTTCTGGCAGGACCAGGTCATGAGATCGGAAGAGCACACGTCTGAACTCCAGTCA
DNA 2: TGACTGGAGTTCAGACGTGTGCTCTTCCGATCTCATGACCTGGTCCTGCCAGAAGTTTCCTGATGCAGTGCGTACTGAGCACTAGATAGC
RNA: AAUUUCUACUCUUGUAGAUAGGAAACUUCUGGCAGGACC
B14: ATCT (dsDNA)
DNA 1: GCTATCTAGTGCTCAGTACGCACTGATCTAGGAAACTTCTGGCAGGACCAGGTCATGAGATCGGAAGAGCACACGTCTGAACTCCAGTCA
DNA 2: TGACTGGAGTTCAGACGTGTGCTCTTCCGATCTCATGACCTGGTCCTGCCAGAAGTTTCCTAGATCAGTGCGTACTGAGCACTAGATAGC
RNA: AAUUUCUACUCUUGUAGAUAGGAAACUUCUGGCAGGACC
B15: CATA (dsDNA)
DNA 1: GCTATCTAGTGCTCAGTACGCACTGCATAAGGAAACTTCTGGCAGGACCAGGTCATGAGATCGGAAGAGCACACGTCTGAACTCCAGTCA
DNA 2: TGACTGGAGTTCAGACGTGTGCTCTTCCGATCTCATGACCTGGTCCTGCCAGAAGTTTCCTTATGCAGTGCGTACTGAGCACTAGATAGC
RNA: AAUUUCUACUCUUGUAGAUAGGAAACUUCUGGCAGGACC

Target: dAsCas12a E174R (Acidaminococcus sp., UniProt U2UMQ6 1-1307, E174R;D908A;E993A;D1235A)
Assay: Spec-seq (native PAGE EMSA with sequencing of bound and unbound); 25 mM Tris-HCl pH 7.4, 150 mM KCl, 5 mM MgCl2, 10% glycerol, 1 mM DTT, 40 ng/uL salmon sperm DNA; 400 nM Cas12a, 480 nM crRNA, 50 nM library, 37 C 1 h; native PAGE at room temperature; high values mean tight binding
Details: protein: recombinant

| Binder | binding signal [lnKA] |
| --- | --- |
| B1 | -8.4 |
| B2 | -8.81 |
| B3 | -8.95 |
| B4 | -8.89 |
| B5 | -8.38 |
| B6 | -8.81 |
| B7 | -8.73 |
| B8 | -8.56 |
| B9 | -8.98 |
| B10 | -8.27 |
| B11 | -8.95 |
| B12 | -8.63 |
| B13 | -8.78 |
| B14 | -8.78 |
| B15 | -7.55 |

Target: dAsCas12a S542R (Acidaminococcus sp., UniProt U2UMQ6 1-1307, S542R;D908A;E993A;D1235A)
Assay: as above
Details: protein: recombinant

| Binder | binding signal [lnKA] |
| --- | --- |
| B1 | -5.58 |
| B2 | -8.57 |
| B3 | -8.31 |
| B4 | -8.52 |
| B5 | -8.49 |
| B6 | -8.52 |
| B7 | -7.58 |
| B8 | -6.18 |
| B9 | -8.41 |
| B10 | -8.34 |
| B11 | -8.32 |
| B12 | -6.21 |
| B13 | -8.13 |
| B14 | -7.09 |
| B15 | -8.31 |

Target: d-enCas12a (Acidaminococcus sp., UniProt U2UMQ6 1-1307, E174R;S542R;K548R;D908A;E993A;D1235A)
Assay: as above
Details: protein: recombinant

| Binder | binding signal [lnKA] |
| --- | --- |
| B1 | -1.74 |
| B2 | -5.78 |
| B3 | -5.2 |
| B4 | -5.79 |
| B5 | -4.73 |
| B6 | -5.65 |
| B7 | -3.44 |
| B8 | -4.37 |
| B9 | -4.47 |
| B10 | -3.86 |
| B11 | -5.32 |
| B12 | -3.48 |
| B13 | -3.35 |
| B14 | -3.06 |
| B15 | -2.95 |

Target: d-enCas12a-Ultra (Acidaminococcus sp., UniProt U2UMQ6 1-1307, E174R;S542R;K548R;M537R;F870L;D908A;E993A;D1235A)
Assay: as above
Details: protein: recombinant

| Binder | binding signal [lnKA] |
| --- | --- |
| B1 | -0.402 |
| B2 | -3.2 |
| B3 | -2.1 |
| B4 | -3.21 |
| B5 | -2.28 |
| B6 | -3.31 |
| B7 | -0.714 |
| B8 | -0.97 |
| B9 | -1.3 |
| B10 | -1.57 |
| B11 | -2.52 |
| B12 | -0.7 |
| B13 | -1.16 |
| B14 | -0.664 |
| B15 | -0.95 |

Target: dAsCas12a K548R (Acidaminococcus sp., UniProt U2UMQ6 1-1307, K548R;D908A;E993A;D1235A)
Assay: as above
Details: protein: recombinant

| Binder | binding signal [lnKA] |
| --- | --- |
| B13 | -8.88 |
